A selection: hits, their analogues and other compounds. The true share with any hit is near 4.6%.
TIM10 inh: inhibits growth of TIM10 yeast strain. 330,000 tested, 1.4% active. S. cerevisiae TIM10 strain growth, BacTiter-Glo luminescence, 24 h. inhibition, % at 10 µM;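 active = inhibition of 40% or more at the single tested concentration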;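 note: wild-type TIM10 isogenic control strain grown at permissive 25 °C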
tim10-1 inh: growth inhibitors of tim10-1 mutant yeast. inhibition, % at 20 µM. S. cerevisiae tim10-1 ts strain growth, BacTiter-Glo, 24 h. 330,000 tested, 2.2% active;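 active = inhibition of at least 40%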;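 note: mutant grown at 25 °C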
PfHsp90 set2: inhibits growth of yeast expressing Plasmodium falciparum Hsp90; S. cerevisiae expressing PfHsp90, BacTiter-Glo ATP, 48 h; yeast lacking PDR1 and PDR3 efflux regulators; inhibition, % at 9.4 µM; 310,000 tested, 0.32% active; AID 504621;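 active = every replicate shows inhibition above about 80%, whatever the replicate mean, limit read from the data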
V-ATPase pH: alters yeast V-ATPase proton transport | S. cerevisiae, pHLuorin cytosolic pH fluorescence | response, % at 10 µM | 350,000 tested, 0.37% active | AID 504577; in the data active = response mostly above about 7.3%, no sharp cut-off; inactive = mostly below about 5.4%; note: actives read high
SKKanGAS inh: SKKanGAS growth inhibition; S. pyogenes SKKanGAS, kanamycin growth, BacTiter-Glo, 6 h; inhibition, % at 7.5 µM; 300,000 tested, 1.3% active;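 active = mean replicate score, as percent of positive control median, at least 50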;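 note: strain carries kanamycin resistance gene driven by streptokinase promoter and grows in 40 µg/ml kanamycin; loss of luminescence reflects streptokinase promoter inhibition or plain growth inhibition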
tim23-1 inh: growth inhibitors of tim23-1 mutant yeast | S. cerevisiae tim23-1 growth, BacTiter-Glo luminescence, 24 h | inhibition, % at 20 µM | 330,000 tested, 1.3% active;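 active = growth inhibition of the mutant yeast at or above 50%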;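 note: temperature-sensitive mutant grown at 25 °C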
tim10-1 conf: confirmation of tim10-1 mutant yeast growth inhibitors. shares compounds with tim10-1 inh. S. cerevisiae tim10-1 ts strain growth, BacTiter-Glo, 24 h. inhibition, % at 20 µM. 7,400 tested, 56% active;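 active = inhibition of yeast growth at or above a set limit in either of two repeat tests at 20 µM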;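 note: tim10-1 mutant grown at permissive 25 °C to find synthetic lethal compounds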
TIM10 conf: confirmation of TIM10 yeast growth inhibitors. 4,600 tested, 63% active. S. cerevisiae tim10 strain growth, BacTiter-Glo luminescence, 24 h. shares compounds with TIM10 inh. inhibition, % at 10 µM;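 active = inhibition of yeast growth at or above a set limit in either of two replicates at 10 µM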; note: this counterscreen used the strain with wild-type TIM10
tim23-1 confirm: tim23-1 yeast growth inhibition, confirmed; shares compounds with tim23-1 inh; S. cerevisiae tim23-1 growth, BacTiter-Glo luminescence, 24 h; inhibition, % at 20 µM; 4,400 tested, 83% active; AID 463218;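 active = inhibition above about 39% in either of two replicate wells at 20 µM, limit read from the data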;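 note: temperature-sensitive tim23-1 mutant grown at 25 °C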
Of the large screens only hits and unclear results are named; the others gave an inactive call (follow-up assays come after a bar, where shown).

Oc1ccc(Br)cc1-c1cc(-c2ccco2)[nH]n1	TIM10 inh 43.5, tim10-1 inh 47.5, tim23-1 inh 68.3 | tim10-1 conf 32.2 | TIM10 conf 33.6 | tim23-1 confirm 51.5
CCCc1nnc(NC(=O)CSc2nc3ccccc3[nH]2)s1	none
COc1ccccc1NC(=O)CN1CCC(n2nnc3cc(F)ccc32)CC1	none
CC1=NN(c2cccc(C(=O)O)c2)C(=O)/C1=C\C=C/c1ccccc1	TIM10 inh 47, tim10-1 inh 43, tim23-1 inh 53 (no result: PfHsp90 set2, V-ATPase pH) | tim10-1 conf 47 | TIM10 conf 42 | tim23-1 confirm 62
Cc1cccc(N2C(=O)c3ccc(C(=O)Nc4ccccn4)cc3C2=O)c1	none
Cc1ccc(-c2ccc(/C=C/C(=O)c3ccccc3)o2)cc1	TIM10 inh 67, tim10-1 inh 62, tim23-1 inh 62 | tim10-1 conf 69 | TIM10 conf 67 | tim23-1 confirm 78
COc1ccc(-c2nnc(NC(=O)C3=COCCO3)o2)cc1	none
CCC(=O)Nc1ccc(C(=O)n2nc(C)cc2C)cc1	none
Cc1occc1C(=O)/C(C#N)=C/c1ccc(O)c(Br)c1	none
O=c1cc(CN2CCc3ccccc32)c2ccc(O)cc2o1	tim10-1 inh 43.9, tim23-1 inh 51.2 | tim10-1 conf 32.0 | tim23-1 confirm 48.5
Cn1c(N)c(C(=O)COC(=O)Cc2cccc(C(F)(F)F)c2)c(=O)n(C)c1=O	none (no result: SKKanGAS inh)
CC(C)CNC(=O)c1cccc(NC(=O)Cc2ccc(Cl)cc2)c1	none
COc1ccc(/C(N)=N/OC(=O)CN(C)S(=O)(=O)c2ccccc2)cc1	none (no result: SKKanGAS inh)
CC(C)Cc1ccc(C(=O)NCCOc2ccccc2)o1	none
CCOC(=O)CSC1=NC(=O)/C(=C/c2ccc(Br)cc2)S1	TIM10 inh 60.8, tim10-1 inh 48.5, tim23-1 inh 60.7 | tim10-1 conf 62.1 | TIM10 conf 52.1 | tim23-1 confirm 69.7
CCCCOc1ccc(C(=O)CCN2CCCCC2)cc1	tim10-1 inh 47, tim23-1 inh 50 | tim10-1 conf inactive | tim23-1 confirm 66
CCCSc1nsc(NC(=O)CC)n1	none
O=C(O)c1ccc2c(c1)C(=O)N(CCc1ccccc1)C2=O	none
COc1ccc(/C=N/NC(=O)c2cc(C34CC5CC(CC(C5)C3)C4)[nH]n2)cc1OC	none
N/C(Cc1ccc([N+](=O)[O-])cc1)=N\OC(=O)c1ccc(Br)o1	TIM10 inh 64.3, tim10-1 inh 84.9, tim23-1 inh 60.3 | tim10-1 conf 81.2 | TIM10 conf inactive | tim23-1 confirm 44.0
CCN1/C(=C/C=C/c2sc3ccccc3[n+]2CC)Sc2ccccc21	TIM10 inh 83, tim10-1 inh 77, SKKanGAS inh 89, tim23-1 inh 85 | tim10-1 conf 77 | TIM10 conf 76 | tim23-1 confirm 85
CC(Nc1ccc(Cl)cc1)c1cc(Cl)ccc1O (stereo not drawn)	tim10-1 inh 66.2, tim23-1 inh 64.1 | tim10-1 conf 57.7 | tim23-1 confirm 51.7
Cc1nc2ccccc2c2c(N)c3ccccc3n12	TIM10 inh 77, tim10-1 inh 41, tim23-1 inh 53 | tim10-1 conf 47 | TIM10 conf inactive | tim23-1 confirm 55
Oc1c(Cl)cc(Cl)cc1C=Nc1cc(C(F)(F)F)ccc1N1CCc2ccccc2C1	tim10-1 inh 59.5, SKKanGAS inh 87.5, tim23-1 inh 57.6 | tim10-1 conf 35.7 | tim23-1 confirm 59.1
O=Cc1cc2ccccc2nc1SCCCF	TIM10 inh 78.3, tim10-1 inh 64.5, tim23-1 inh 66.5 | tim10-1 conf 69.1 | TIM10 conf 72.5 | tim23-1 confirm 54.7
Cc1ccccc1OCCCN1C(=O)C(=O)c2cccc(C)c21	tim10-1 inh 54.4, tim23-1 inh 74.4 | tim10-1 conf 38.9 | tim23-1 confirm inactive
C=CCNC(=O)/C(C#N)=C/c1cc(Br)ccc1OC	TIM10 inh 83, tim10-1 inh 78, tim23-1 inh 88 | tim10-1 conf 84 | TIM10 conf 91 | tim23-1 confirm 71
Cc1ccc2c(c1)c1ncnc(N3CCOCC3)c1n2C	none (no result: PfHsp90 set2)
COc1cc(/C=N/NC(=S)NCC2CCCO2)cc(OC)c1OC (stereo not drawn)	none
CCCC1=C/C(=C/c2ccc(-c3ccccc3OC)o2)C(=O)O1	none
O=C(c1ccccn1)c1conc1C(=O)c1ccc(Br)cc1	TIM10 inh 72, tim10-1 inh 69, tim23-1 inh 78 | tim10-1 conf 73 | TIM10 conf 63 | tim23-1 confirm 87
Cc1cccnc1Nc1nc(-c2ccc(O)cc2O)cs1	tim10-1 inh 44, tim23-1 inh 88 | tim10-1 conf inactive | tim23-1 confirm 52
COc1ccc(S(=O)(=O)N2CCC(C(=O)N[C@H](C(=O)N3CCCCCC3)C(C)C)CC2)cc1	none
Cc1ccc(S(=O)(=O)/N=C(\Sc2ccccc2)c2ccccc2)cc1	tim10-1 inh 51, tim23-1 inh 52 | tim10-1 conf 33 | tim23-1 confirm 62
CC12CCC(C/C1=N\OC(=O)c1ccc(F)cc1)C2(C)C (stereo not drawn)	TIM10 inh 70.6, tim10-1 inh 65.7, tim23-1 inh 71.1 | tim10-1 conf 64.2 | TIM10 conf 67.5 | tim23-1 confirm 78.2
CCN(CC)c1ccc(N=Cc2cc(Br)ccc2O)cc1	none
CC(=O)Nc1ccc(NC(=O)C(C)OC(=O)/C=C/c2ccc3c(c2)OCO3)cc1 (stereo not drawn)	none
Oc1cc2c(cc1C(c1ccc(Cl)c(Cl)c1)N1CCCC1)OCO2 (stereo not drawn)	tim10-1 inh 49.8, tim23-1 inh 63.3 | tim10-1 conf 38.6 | tim23-1 confirm 45.0
c1ccc2c(CN3CCOCC3)c3ccccc3c(CN3CCOCC3)c2c1	TIM10 inh 61, tim10-1 inh 53, tim23-1 inh 84 (no result: PfHsp90 set2) | tim10-1 conf 52 | TIM10 conf 50 | tim23-1 confirm inactive
CCOc1cc(NC(=S)Nc2ccccc2OC)c(OCC)cc1NC(=O)c1ccccc1C	none
Cc1ccc(/C(N)=N/OC(=O)/C=C/c2ccccc2)cc1	TIM10 inh 71.9, tim10-1 inh 59.9, tim23-1 inh 66.7 | tim10-1 conf 47.0 | TIM10 conf 78.2 | tim23-1 confirm 77.3
C/C(=N\NC(=O)c1ccc(Br)cc1)C1C(=O)c2ccccc2C1=O	none

From PubChem BioAssay
